This assay is described as follows: Acumen qHTS Assay for Inhibitors of the mTORC1 Signaling Pathway in MEF (Tsc2-/-, p53-/-) Cells: Hit Validation.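 For activity change, negative = inhibition: cells exposed to compound for 24 hours; plate controls were DMSO for no effect and 7.5 nM rapamycin control for full effect.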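 Note: phospho-rpS6 Ser235/236 immunofluorescence normalized to propidium iodide cell count; nearly all actives have a fitted effect of over 65% in size.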 To be noted: Acumen imaging; activity change, negative = inhibition: at 37.3 µM (top of the series). Background: Quantitative high-throughput screening tests each substance at several concentrations.

Inconclusive results are not listed. Calls of active or inactive are those of the source. Calls come from the whole dose curve; as a rule, active = well fitted inhibition curve with a large enough effect; inconclusive = small, poorly fitted or top-dose-only effect; inactive = no such curve, though single readings can be large or run the other way.
Potency is the fitted concentration of half-maximal effect.

As to `CC1=C(C(=O)Nc2ccc(C)cc2C)C(c2cc(Br)ccc2F)n2ncc(C(=O)Nc3ccc(C)cc3)c2N1` (configuration not stated), the Potency was 9.27 µM (active). As to `CCN(CC)S(=O)(=O)c1ccc(NC(=O)CCc2c(C)nc3cc(-c4ccc(Cl)cc4)nn3c2C)cc1`, the activity change, negative = inhibition is -101%. With `Cc1cccc(-c2nc3c(cnn3-c3ccccc3)c(=O)n2-c2ccc(Br)cc2)c1`, the activity change, negative = inhibition is -37.3%. Same read-out and setting: for `Cc1cc(C)c(-c2n[nH]c3c2C(c2ccccc2F)N(Cc2ccco2)C3=O)c(O)c1` (configuration not stated) the value was 2.41%; for `COc1ccc(-n2ncc3c(NCCCOC(C)C)ncnc32)cc1`, 1.17%. `Cc1ccc(-n2c(=O)c3ccc(C(=O)NCc4ccco4)cc3n(Cc3ccc(Cl)cc3)c2=O)cc1`: the Potency was 9.27 µM (active). As to `COc1cc(OC)cc(C(=O)NCCc2csc(-c3cccc(C)c3)n2)c1`, the activity change, negative = inhibition was -7.07%. Same read-out and setting: in the case of `CCC(=O)C1=C(c2ccc(F)cc2)N(C(=O)CC)n2cnnc2S1` it was -29.5%; in that of `CC(C)CCNc1nc(Nc2ccccc2)c2cnn(C)c2n1`, 17.1%; in that of `C#CCN1C(=O)C(O)(CC(=O)c2ccc(OC)c(OC)c2)c2cc(Br)ccc21` (configuration not stated), -24.1%.

`O=C(Nc1cccc(C(F)(F)F)c1)c1cnn(-c2cccc(F)c2)c1C1CCNCC1`: the activity change, negative = inhibition was -13.8%. Regarding `CN(c1ccccc1)S(=O)(=O)c1ccc(NC(=O)c2nc(S(C)(=O)=O)ncc2Cl)cc1`, the Potency was 1.47 µM (active). Regarding `COc1cc(CNc2ccc3c(c2)ncn3C(C)C)cc(OC)c1OC`, the activity change, negative = inhibition is -25.9%.

On to `CCCCN(C)CCNC(=O)c1cc2c(=O)n(C)c3ccccc3c2n1C`, for which the activity change, negative = inhibition was -0.172%. On the same count and under the same terms, in the case of `CCOc1ccc(S(=O)(=O)N(C(C)=O)c2ccc3oc(C)c(C(=O)OC)c3c2)cc1` it was -69.9%; in that of `COc1ccc(-c2n[nH]c3c2C(c2ccc(O)cc2)N(c2ccc(Br)cc2)C3=O)cc1` (configuration not stated), 2.17%; in that of `COC(=O)c1cc2sc(C)cc2n1Cc1ccccc1`, -16.6%. On the same count and under the same terms, in the case of `CCN(C(=O)C(NS(=O)(=O)c1ccc(Br)s1)c1ccccc1)c1ccc(C)c(C)c1` (configuration not stated) it was -46.3%; in that of `Cc1ccc([C@H]2Nc3ccc(S(=O)(=O)Nc4cccc(Cl)c4C)cc3[C@H]3C=CC[C@H]32)cc1`, 8.84%. In the case of `O=C(CN1C(=O)C(c2ccc(F)cc2)=NC12CCCCCC2)Nc1ccccc1Cl`, the activity change, negative = inhibition is 12.4%.

In the case of `CCNc1nc2c(c(=O)[nH]c(=O)n2C)n1CC(O)COc1ccc(Cl)cc1Cl` (configuration not stated), the Potency was 0.147 µM (active). Turning to `CCc1ccc(S(=O)(=O)c2nnn(-c3ccc(F)cc3)c2N)cc1`, the activity change, negative = inhibition is -3.55%. On to `CCN1CCOC(=O)C1CC(=O)Nc1cc(C)ccc1OC` (configuration not stated), for which the Potency is 10.4 µM (active). On to `CC1C(=O)N2CCCc3cc(S(=O)(=O)Nc4ccc(Br)cc4F)cc1c32` (configuration not stated), for which the Potency was 4.65 µM (active). With `Cc1ccccc1C(=O)N1CCN(CCc2ccccn2)CC1`, the activity change, negative = inhibition was -26.5%. For `Cc1ccc(O)c(C(CC(=O)NCC2(c3ccccc3)CCCC2)c2ccccc2)c1` (configuration not stated), the activity change, negative = inhibition amounted to 2.09%. Same read-out and setting: for `COc1ccc(S(=O)(=O)Nc2ccc3oc4c(c3c2)CCCC4)cc1` the value was 1.17%. For `COc1ccc(CCN2C(=O)c3[nH]nc(-c4ccccc4O)c3C2c2cccc(OC)c2)cc1` (configuration not stated), the Potency was 5.85 µM (active).

In the case of `CCc1ccc(-n2c(=O)c3c4c(sc3n(CC(=O)c3ccc(F)cc3)c2=O)CCC4)cc1`, the activity change, negative = inhibition was -153%. On the same count and under the same terms, in the case of `COc1ccc(CNCCC(c2ccc3c(c2)OCO3)c2ccccc2OC)cc1` (configuration not stated) it was -87.3%. Take `CCOc1c(Br)cc(C2CC(=O)Nc3cc4c(cc32)OCO4)cc1OC` (configuration not stated): the activity change, negative = inhibition is -47.7%. For the compound `Cc1ccc2[nH]c(=O)c3cc(C(=O)NCCCN4CCC(C)CC4)sc3c2c1`, the Potency is 13.1 µM (active).

Take `COc1ccccc1N1CCN(Cc2cc(COC(C)C)c3cccnc3c2O)CC1`: the Potency is 5.21 µM (active). The same measure, in the same setting: for `COc1ccc(OC)c(NC(=O)c2nc(S(=O)(=O)Cc3ccc(F)cc3)ncc2Cl)c1` the value was 2.07 µM (active). As to `CCCCN(CCCNC(=O)c1cc(Nc2cccc(SC)c2)nc2ccccc12)Cc1ccccc1`, the activity change, negative = inhibition is -95.1%. With `CCOc1ccc(-c2nc(SCC(=O)c3ccccc3)n[nH]2)cc1`, the activity change, negative = inhibition is -131%. Take `COc1ccccc1N1CCN(C(=O)c2cnc(N3CCCCC3)c3ccccc23)CC1`: the Potency was 0.927 µM (active).

These data come from PubChem BioAssay AID651784 (National Center for Advancing Translational Sciences (NCATS), 2012).
